This note sets out measurements from PubChem BioAssay (Tox21).

Assay [1] is described as follows: qHTS RealTime-Glo MT Cell Viability Assay in HEK293 cells - 16 hour (AID 1224872). Also: nearly all actives have a fitted effect of over 50% in size. Also: potency is read from the fitted curve at half-maximal effect. As to activity change, negative = cytotoxicity: top concentration of the series differs between compounds. The procedure, abridged:
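Tox21 10K qHTS, HEK293, 600 cells/well, RealTime-Glo reagent co-dispensed with cells; 5 h preincubation, compound by pintool, 37 C, luminescence at 0–40 h.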

Assay [2] is described as follows: qHTS RealTime-Glo MT Cell Viability Assay in HepG2 cells - 8 hour (AID 1224873). Also: nearly all actives have a fitted effect of over 55% in size. Also: potency is read from the fitted curve at half-maximal effect. In outline: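 HepG2 cells (600/well) mixed with RealTime-Glo MT reagent, settled 5 h at 37 C/5% CO2 before compound addition. Nonlytic NanoLuc luminescence from viable-cell prosubstrate reduction read repeatedly during 40 h treatment at 37 C.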
On the technique in general: qHTS replaces the single test concentration by a dilution series.

Assay [3] in a line: qHTS RealTime-Glo MT Cell Viability Assay in HEK293 cells - 40 hour (AID 1224874). Also: nearly all actives have a fitted effect of over 50% in size. Also: potency is read from the fitted curve at half-maximal effect. The conditions noted are these: RealTime-Glo luminescence; max response: stronger effect = lower value. The procedure, abridged:
(§1)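 Kinetic, non-lysing viability readout. Seed HEK293 (600/well) with reagent, incubate 5 h at 37 C/5% CO2, pin 23 nL compound in DMSO, incubate at 37 C, read luminescence at 0, 8, 16, 24, 32, 40 h.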

A short description of assay [4]: A CellTox Green Cytotoxicity Assay to monitor cytotoxicity in HEK293 cells - 24 hour (AID 1224875). Also: nearly all actives have a fitted effect of over 45% in size. Also: potency is read from the fitted curve at half-maximal effect. As to activity change: series mostly up to about 77 µM. The procedure, abridged:
(§2)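 Real-time, in one plate: 600 HEK293 cells/well with dead-cell DNA dye, pinned compound after 5 h, 37 C incubation over 40 h; viable cells give no appreciable fluorescence.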

Assay [5] in a line: A CellTox Green Cytotoxicity Assay to monitor cytotoxicity in HepG2 cells - 16 hour (AID 1224876). Also: nearly all actives have a fitted effect of over 45% in size. Also: potency is read from the fitted curve at half-maximal effect. The procedure, abridged:
(§3)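 Cytotoxicity was tracked as dead-cell DNA fluorescence in HepG2 cells treated with test compounds at 37 C; each time-point value comes from one kinetic series spanning 0, 8, 16, 24, 32 and 40 h.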

The nature of assay [6]: qHTS RealTime-Glo MT Cell Viability Assay in HepG2 cells - 32 hour (AID 1224877). Also: nearly all actives have a fitted effect of over 55% in size. Also: potency is read from the fitted curve at half-maximal effect. In outline: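 Cells + NanoLuc/prosubstrate dispensed (600 cells/well) → 5 h at 37 C/5% CO2 → compounds in DMSO transferred → 40 h incubation at 37 C, luminescence read at 0, 8, 16, 24, 32, 40 h.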
Assay [7] is described as follows: A CellTox Green Cytotoxicity Assay to monitor cytotoxicity in HepG2 cells - 24 hour (AID 1224878). Also: nearly all actives have a fitted effect of over 45% in size. Also: potency is read from the fitted curve at half-maximal effect. In outline: as §3
The nature of assay [8]: A CellTox Green Cytotoxicity Assay to monitor cytotoxicity in HepG2 cells - 40 hour (AID 1224879). Also: nearly all actives have a fitted effect of over 40% in size. Also: potency is read from the fitted curve at half-maximal effect. The procedure, abridged: as §3
Assay [9] in a line: qHTS RealTime-Glo MT Cell Viability Assay in HEK293 cells - 0 hour (AID 1224880). Also: top concentration of the series differs between compounds; nearly all actives have a fitted effect of over 45% in size. The procedure, abridged: as §1
The nature of assay [10]: A CellTox Green Cytotoxicity Assay to monitor cytotoxicity in HEK293 cells - 32 hour (AID 1224881). Also: nearly all actives have a fitted effect of over 40% in size. Also: potency is read from the fitted curve at half-maximal effect. In outline:
as §2

Several values for one entry are separate records, joined by “and”; a condition that tells them apart may be missing. Identical values can stand only once. Results filed as inconclusive are left out. Some structures have more than one record in an assay (separate samples or runs), and their calls can disagree. Activity calls are given as the source filed them. Calls follow the shape of the dose curve; as a rule, active = well fitted curve in the direction sought with a large enough effect in the repeat runs; inconclusive = weak or mixed curves; inactive = no such curve, though single readings can be large; an effect the other way counts as inactive or inconclusive.
% is scaled to controls: 0 for no effect and ±100 for the full control effect.

`O=C1CC2(CCCC2)CC(=O)N1CCCCN1CCN(c2ncccn2)CC1`: the Potency in assay [1] is 43.6 µM (active) and inactive; in assay [3], 27.5 µM (active); in assay [8] it was 38.9 µM (active) and inactive. Moreover, the Potency entry in assay [2], in [4], in [5], in [6], in assay [7] and in [9] was “inactive” each time. The Potency result in assay [10] is “inactive”.

With `CC(C)(C)NCC(O)COc1ccccc1OCC1CCCO1` (stereo not given), the Potency entry in [1], in assay [2], in assay [4], in [5], in assay [6] and in [7] was “inactive” throughout. The Potency entry in assay [8], in assay [9] and in assay [10] was “inactive” in each case. For the same compound, the max response in assay [3] was 0.952% (inactive).

As for `CC(C)C(=O)c1c(C(C)C)nn2ccccc12`, the Potency result in [1], in [2], in [4], in assay [5], in assay [6] and in assay [7] was “inactive” in each case. For the same compound, the Potency result in assay [8], in assay [9] and in assay [10] was “inactive” throughout. Moreover, the max response in [3] is -0.81% (inactive).

Regarding `O=c1n(CC2CO2)c(=O)n(CC2CO2)c(=O)n1CC1CO1` (stereo not given), the Potency entry in assay [1], in assay [2], in [4], in assay [5], in [6] and in assay [7] was “inactive” each time. For the same compound, the Potency entry in assay [8], in assay [9] and in assay [10] was “inactive” throughout. In addition, the Potency in [3] was 1.37 µM (active).

`O=C(O)c1cn(-c2ccc(F)cc2)c2cc(N3CCNCC3)c(F)cc2c1=O`: the Potency entry in assay [1], in assay [2], in assay [4], in [5], in assay [6] and in [7] was “inactive” in each case. Besides, the Potency result in assay [8], in assay [9] and in [10] was “inactive” each time. Further, in assay [3], the max response is 4.85% (inactive) and 19.5% (inactive).

As to `CCCCCCCCCCCCCCCCCl`, the values for the activity change, negative = cytotoxicity in assay [1] and in [9] were 1.99% [at 15.8 µM] (inactive) and 2.19% [at 15.8 µM] (inactive), respectively. Besides, the viability change, negative = cytotoxic in assay [2] is 0.131% [at 15.8 µM] (inactive). The max response in assay [3] is 0.0293% (inactive). For the same compound, the activity change in [4] was 8.22% [at 15.8 µM, stronger effect = higher value] (inactive). The cytotoxicity increase in assay [5] is 3.3% [at 15.8 µM] (inactive); in [8], 1.26% [at 15.8 µM] (inactive); in assay [10], 8.79% [at 15.8 µM] (inactive). In addition, the activity change, negative = cytotoxic in assay [6] is 6.67% [at 15.8 µM] (inactive). Also, the cytotoxicity in [7] is 2.62% [at 15.8 µM] (inactive).

For `Cc1occc(=O)c1OC(=O)C(C)C`, the Potency entry in assay [1], in assay [2], in assay [4], in assay [5], in [6] and in assay [7] was “inactive” in each case. Also, the Potency entry in assay [8], in [9] and in [10] was “inactive” throughout. Also, the max response in assay [3] was -0.202% (inactive).

Take `COc1ccc(COC(C)=O)cc1`: the Potency result in assay [1], in assay [2], in assay [4], in assay [5], in assay [6] and in assay [7] was “inactive” each time. The Potency result in assay [8], in assay [9] and in assay [10] was “inactive” in each case. Further, the max response in assay [3] is 5.85% (inactive).

`CCn1c2ccccc2c2cc(N)ccc21`: the Potency entry in assay [1], in [2], in assay [4], in assay [5], in assay [6] and in assay [7] was “inactive” each time. Further, the Potency entry in [8], in [9] and in assay [10] was “inactive” each time. For the same compound, the max response in assay [3] was -18.5% (inactive) and -3.18% (inactive) and -13.8% (inactive).

In the case of `CCOC(=O)C(C)C(C)=O` (stereo not given), the Potency entry in assay [1], in [2], in assay [4], in assay [5], in assay [6] and in assay [7] was “inactive” each time. In addition, the Potency result in assay [8], in [9] and in assay [10] was “inactive” in each case. Moreover, in assay [3], the max response was -0.314% (inactive).

For the compound `CO[Si](OC)(OC)c1ccccc1`, the Potency result in assay [1], in assay [2], in [4], in assay [5], in [6] and in assay [7] was “inactive” in each case. Further, the Potency entry in assay [8], in assay [9] and in assay [10] was “inactive” in each case. Further, in [3], the max response was 0.242% (inactive).

Regarding `O=S(=O)(O)c1ccc2nc(-c3ccccc3)[nH]c2c1`, the Potency entry in assay [1], in assay [2], in [4], in assay [5], in assay [6] and in [7] was “inactive” in each case. For the same compound, the Potency entry in assay [8], in assay [9] and in [10] was “inactive” throughout. The max response in assay [3] was 4.15% (inactive) and 2.95% (inactive).

For `CCC[C@H](N[C@@H](C)C(=O)N1[C@H](C(=O)O)C[C@@H]2CCCC[C@@H]21)C(=O)OCC`, the Potency result in [1], in [2], in [4], in assay [5], in [6] and in assay [7] was “inactive” in each case. In addition, the Potency result in assay [8], in [9] and in [10] was “inactive” each time. Also, the max response in assay [3] is 4.1% (inactive) and 12.6% (inactive).

With `CCCC(=O)c1ccccc1`, the Potency result in assay [1], in [2], in assay [4], in assay [5], in [6] and in assay [7] was “inactive” each time. For the same compound, the Potency result in assay [8], in assay [9] and in assay [10] was “inactive” throughout. Moreover, in [3], the max response is 2.03% (inactive).

As for `CCN(CC)C(=O)Nc1ccc(OCC(O)CNC(C)(C)C)c(C(C)=O)c1` (stereo not given), the Potency result in assay [1], in assay [2], in [4], in [5], in assay [6] and in [7] was “inactive” throughout. The Potency result in assay [8], in [9] and in assay [10] was “inactive” each time. The max response in assay [3] was 1.66% (inactive).

Regarding `C=CC(=O)OCCCCCCCC`, the Potency entry in [1], in [2], in assay [4], in assay [5], in assay [6] and in assay [7] was “inactive” each time. Also, the Potency result in [8], in assay [9] and in assay [10] was “inactive” each time. Moreover, the max response in [3] was 3.71% (inactive).

Consider `O=Cc1ccc(Cl)cc1`, for which the Potency result in [1], in [2], in [4], in [5], in assay [6] and in assay [7] was “inactive” each time. For the same compound, the Potency entry in assay [8], in assay [9] and in assay [10] was “inactive” in each case. Also, in assay [3], the max response is -1.8% (inactive).

Consider `NNCCc1ccccc1`, for which the Potency result in assay [1], in [2], in assay [4], in assay [5], in [6] and in assay [7] was “inactive” in each case. For the same compound, the Potency entry in assay [8], in [9] and in assay [10] was “inactive” in each case. Also, the max response in assay [3] was -29.6% (inactive) and 3.04% (inactive).

As to `Cc1cc(Cc2cc(C)cc(C(C)(C)C)c2O)c(O)c(C(C)(C)C)c1`, the Potency in assay [1] is 15.6 µM (active) and 17.4 µM (active); in [2], 38.9 µM (active); in assay [3] it was 8.75 µM (active) and 15.5 µM (active); in assay [4], 43.9 µM (active) and 43.6 µM (active); in [5], 39.1 µM (active) and 38.9 µM (active); in [6], 49.2 µM (active) and 49 µM (active). In addition, the Potency in assay [7] is 43.9 µM (active) and 43.6 µM (active); in [8], 49.2 µM (active) and 43.6 µM (active); in assay [10], 49.2 µM (active) and 43.6 µM (active). Further, the Potency result in assay [9] is “inactive”.
